36 compounds from PubChem BioAssay AID1347142 (National Center for Advancing Translational Sciences (NCATS), 2019) can be followed below.

Molecules are shown by their SMILES. Records with an inconclusive call do not appear. Activity calls are given as the source filed them. Calls follow the shape of the dose curve; as a rule, active = well fitted inhibition curve with a large enough effect; inconclusive = small, poorly fitted or top-dose-only effect; inactive = no such curve, though single readings can be large or run the other way.
Also: nearly all actives have a fitted effect of over 80% in size.
For activity change, negative = inhibition in this document: 0% is about no effect.
Potency is read from the fitted curve at half-maximal effect.

Chain of N-terminal Xaa-Pro-Lys N-methyltransferase 1 (Homo sapiens) (Q9BV86 whole entry, looked up): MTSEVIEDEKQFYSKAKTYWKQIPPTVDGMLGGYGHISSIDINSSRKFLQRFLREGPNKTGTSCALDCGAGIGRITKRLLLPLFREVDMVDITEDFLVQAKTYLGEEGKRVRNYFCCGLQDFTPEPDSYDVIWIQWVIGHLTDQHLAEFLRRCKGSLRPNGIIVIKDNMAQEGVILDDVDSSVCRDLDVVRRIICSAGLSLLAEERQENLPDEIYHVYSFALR

This experiment addresses N-terminal Xaa-Pro-Lys N-methyltransferase 1 (Homo sapiens) (UniProt Q9BV86). Briefly: qHTS Assay for Inhibitors of N-terminal methyltransferase 1 (NTMT1): ThioGlo3 Assay Confirmatory Screen, Round 1. As to conditions: NTMT1 SAHH-coupled ThioGlo3 fluorescence, 30 min; series mostly up to 56.8 µM; activity change, negative = inhibition: at the top concentration. The essentials:
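Human NTMT1 at 125 nM was preincubated 1 min at room temperature with compounds at various concentrations or 1 uM RCC1-6 control. Substrate mix (100 uM SAM, 10 uM SAHH, 15 uM ThioGlo3) was added, and fluorescence (Ex 340/Em 450 nm) was read at start and after 30 min, normalized to background.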
In general terms: In qHTS, concentration-response curves come from the screen itself.
Consider `O=C(Nc1ncnc2c1ncn2[C@@H]1O[C@@H]2COP(=O)(O)O[C@H]2[C@H]1O)c1ccccc1`, for which the “activity change, negative = inhibition” value is 20.2% (inactive).

Regarding `NC(=O)c1ccc[n+]([C@@H]2O[C@H](COP(=O)([O-])OP(=O)(O)OC[C@H]3O[C@@H](n4cnc5c(N)ncnc54)[C@H](O)[C@@H]3O)[C@@H](O)[C@H]2O)c1`, the “activity change, negative = inhibition” value was -14.9% [at 18.9 µM] (inactive).

In the case of `CC[C@H](C)n1cc(C)c2c(C(=O)NCc3c(C)cc(C)[nH]c3=O)cc(-c3ccc(N4CCNCC4)nc3)cc21`, the Potency is 21.5 µM (active).

On to `CNC(=O)[C@H]1O[C@H](n2cnc3c(NCc4cccc(I)c4)ncnc32)[C@@H](O)[C@@H]1O`, for which the “activity change, negative = inhibition” value is 11.8% (inactive).

Take `COc1cc2nc(NCCN(C)C)nc(NC3CC3)c2cc1OC`: the Potency was 27.1 µM (active).

Take `Nc1ncnc2c1ncn2[C@@H]1O[C@H](CSCC[C@H](N)C(=O)O)[C@@H](O)[C@H]1O`: the “activity change, negative = inhibition” value is 1830% (inactive).

On to `CNC(=O)[C@H]1O[C@@H](n2cnc3c(N)ncnc32)[C@H](O)[C@@H]1O`, for which the “activity change, negative = inhibition” value is 8.67% (inactive).

Turning to `CNc1nc(N2CCN(C)CC2)nc2cc(OC)c(OC)cc12`, the Potency is 24.1 µM (active).

As to `Nc1nc(Cl)nc2c1ncn2[C@H]1C[C@H](O)[C@@H](CO)O1`, the Potency result was “inactive”.

As for `COc1cc2c(NC3CCN(C(C)C)CC3)nc(N3CCCN(C(C)C)CC3)nc2cc1OCCCN1CCCC1`, the Potency is 27.1 µM (active).

Take `Nc1nc(=S)c2ncn([C@H]3O[C@@H](CO)[C@@H](O)[C@@H]3O)c2[nH]1`: the Potency was 13 µM (active).

For the compound `CNc1ncnc2c1ncn2[C@@H]1O[C@H](CO)[C@@H](O)[C@@H]1O`, the “activity change, negative = inhibition” value was 7.42% [at 27.4 µM] (inactive).

For the compound `COc1cc2c(NC3CCN(C(C)C)CC3)nc(N3CCCCCC3)nc2cc1OCCCN1CCCCC1`, the Potency was 24.1 µM (active).

Turning to `CO[C@@H]1[C@@H]2OP(=O)(O)OC[C@H]2O[C@H]1n1c(Sc2ccc(Cl)cc2)nc2c(N)ncnc21`, the “activity change, negative = inhibition” value is -11.6% (inactive).

In the case of `Cn1cnc2c(ncn2[C@@H]2O[C@H](CO)[C@@H](O)[C@H]2O)c1=N`, the “activity change, negative = inhibition” value was -5.6% (inactive).

Consider `COc1cc2c(NC3CCN(C(C)C)CC3)nc(N3CCCN(C4CCCCC4)CC3)nc2cc1OCCCN1CCCCC1`, for which the Potency is 24.1 µM (active).

For `CCN(c1cc(-c2ccc(CN3CCOCC3)cc2)cc(C(=O)NCc2c(C)cc(C)[nH]c2=O)c1C)C1CCOCC1`, the “activity change, negative = inhibition” value is -13.6% (inactive).

On to `O=S(=O)(O)c1ccc(Nc2ncnc3c2ncn3[C@@H]2O[C@H](CO)[C@@H](O)[C@H]2O)cc1`, for which the “activity change, negative = inhibition” value is 5.87% (inactive).

In the case of `O=c1[nH]cnc2c1ncn2C1O[C@H](CO)[C@@H](O)[C@H]1O` (stereo partly specified), the “activity change, negative = inhibition” value was 19.8% (inactive).

Take `COc1cc2c(NC3CCN(C(C)C)CC3)nc(N3CCCCCC3)nc2cc1OCCCN1CCCC1`: the Potency was 21.5 µM (active).

On to `COc1cc2nc(N3CCN(C)CC3)nc(NC3CCCC3)c2cc1OC`, for which the Potency was 24.1 µM (active).

For the compound `COc1cc2nc(NC3CCN(C)CC3)nc(N3CCCN(C)CC3)c2cc1OC`, the Potency was 24.1 µM (active).

Consider `COc1cc2c(NC3CCN(C)CC3)cc(N3CCCCN(C)CC3)cc2cc1OCCOCCN(C)C`, for which the Potency was 27.1 µM (active).

Turning to `NC(=S)c1ccc[n+]([C@@H]2O[C@@H](COP(=O)([O-])OP(=O)(O)OC[C@H]3O[C@@H](n4cnc5c(N)ncnc54)[C@H](OP(=O)(O)O)[C@@H]3O)C(O)C2O)c1` (stereo partly specified), the “activity change, negative = inhibition” value is 9.18% (inactive).

With `COc1cc2nc(N3CCN(C)CC3)nc(NCCN(C)C)c2cc1OC`, the Potency is 24.1 µM (active).

Consider `COc1cc2c(NC3CCN(C4CCCCC4)CC3)nc(N3CCCN(C)CC3)nc2cc1OCCOCCN(C)C`, for which the Potency was 27.1 µM (active).

As for `Nc1ncnc2c1nc(N1CCCCC1)n2[C@@H]1O[C@@H]2COP(=O)(O)O[C@H]2[C@H]1O`, the “activity change, negative = inhibition” value is -18.6% (inactive).

`OC[C@H]1O[C@@H](n2cnc3c(Nc4ccccc4)ncnc32)[C@H](O)[C@@H]1O`: the “activity change, negative = inhibition” value was 3.01% (inactive).

Turning to `Nc1ncnc2c1nc(Br)n2C1CC(O)C(CO)O1` (stereo unspecified), the “activity change, negative = inhibition” value is 6.52% (inactive).

On to `C=C1O[C@@](CO)(n2cnc3c(N)ncnc32)[C@H](O)[C@@H]1O`, for which the “activity change, negative = inhibition” value was -25.4% (inactive).

Turning to `COc1cc2nc(N3CCCN(C)CC3)nc(NC3CCN(C)CC3)c2cc1OC`, the Potency is 21.5 µM (active).

As for `COCCCCOc1cc2nc(N3CCCN(C)CC3)nc(NC3CCN(C)CC3)c2cc1OC`, the Potency is 24.1 µM (active).

With `COc1cc2nc(N3CCOCC3)nc(NC3CCN(C)CC3)c2cc1OC`, the Potency is 24.1 µM (active).

As to `C[C@@H](Cc1ccccc1)Nc1ncnc2c1ncn2[C@@H]1O[C@H](CO)[C@@H](O)[C@H]1O`, the “activity change, negative = inhibition” value is -5.57% (inactive).

As to `COc1cc2nc(N3CCN(C)CC3)nc(NC3CCN(C)CC3)c2cc1OC`, the Potency is 24.1 µM (active).

For `COc1cc2c(NC3CCN(C4CCCCC4)CC3)nc(N3CCCN(C)CC3)nc2cc1OCCCN1CCCCC1`, the Potency was 24.1 µM (active).
